Source: PubChem (National Center for Advancing Translational Sciences (NCATS))
D2 PAM-1: positive allosteric modulators of human D2 dopamine receptor | potentiation, % at 10 µM | 340,000 compounds, 0.34% hits | HEK293 T-REx D2, calcium flux, EC20 dopamine potentiation | P14416;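 active = potentiation over 3 SD above the plate norm, cut at about 30% in these data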
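Calcium flux readout, no-wash dye, 1 read/s. Inducible HEK293 Trex D2 line, overnight 30 C. Compound alone 180 s (agonist flags), then EC20 dopamine, another 180 s to score potentiation.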
D2 PAM-2: potentiates the human D2 dopamine receptor allosterically. P14416. DiscoveRx D2 beta-arrestin cells, luminescence, 90 min; 100% = 57 uM dopamine signal. potentiation, % (no concentration beside the values). 360,000 compounds, 0.23% hits; in the data active = potentiation above about 50%; inconclusive = mostly about 30% to 49%
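PathHunter D2 cells, attached overnight at 37 deg C, received compound in DMSO plus dopamine at EC20 (50 nM final) for 90 min at 37 deg C. Beta-arrestin recruitment was read as luminescence after 1 h with detection reagent at ambient temperature.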
D2 ag-1: agonists of human D2 dopamine receptor (beta-arrestin); DiscoveRx PathHunter D2 beta-arrestin, luminescence, 90 min; 100% = 57 uM dopamine signal; AID 624465; activation, % (concentration not given with the values); 360,000 compounds, 0.084% hits; in the data active = activation above about 40%; inconclusive = between about 15% and that limit
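DiscoveRx PathHunter D2 beta-arrestin cells (2,100/well) attached overnight, then compound-stimulated 90 min at 37 C in HBSS/10 mM HEPES/0.1% Tween-20 buffer; beta-galactosidase complementation read by luminescence after 1 h at ambient temperature. Dopamine 57 uM final (EC100) as control.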
D2 antag: antagonists of human D2 dopamine receptor; AID 485344; inhibition, % at 10 µM; HEK293 TREx D2 cells, calcium flux, dopamine EC80; 340,000 compounds, 2% hits; in the data active = inhibition above about 30%; inactive = below that, where a call was filed
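Calcium flux kinetic readout in an inducible HEK293 TREx D2 line plated overnight at 30 C. After 180 s compound exposure, an EC80 dopamine challenge follows with another 180 s kinetic read to detect antagonism.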
D2 ag-2: activates the human D2 dopamine receptor | 340,000 compounds, 0.53% hits | activation, % at 2 µM | HEK293 T-REx D2 cells, calcium flux agonist mode | AID 485358 | P14416;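 active = activation over 3 SD above normal in the single-dose calcium agonist read, cut at about 30% in these data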
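Calcium-flux readout, 1 cycle/sec over 180 s following compound pin transfer, in inducible HEK293 Trex D2 cells (force-coupled); dopamine controls included. Positive calcium responses during this window marked compounds as potential agonists.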
D3 ag: confirmation of human D3 dopamine receptor agonists, beta-arrestin. shares compounds with D2 ag-2. DiscoveRx D3 beta-arrestin cells, luminescence, 90 min. Potency, µM (titrated, usually from 76.9 µM), actives largely listed as activators. 2,300 compounds, 4% hits; also: nearly all actives have a fitted effect of over 70% in size
Target sequence (P35462 whole entry, looked up): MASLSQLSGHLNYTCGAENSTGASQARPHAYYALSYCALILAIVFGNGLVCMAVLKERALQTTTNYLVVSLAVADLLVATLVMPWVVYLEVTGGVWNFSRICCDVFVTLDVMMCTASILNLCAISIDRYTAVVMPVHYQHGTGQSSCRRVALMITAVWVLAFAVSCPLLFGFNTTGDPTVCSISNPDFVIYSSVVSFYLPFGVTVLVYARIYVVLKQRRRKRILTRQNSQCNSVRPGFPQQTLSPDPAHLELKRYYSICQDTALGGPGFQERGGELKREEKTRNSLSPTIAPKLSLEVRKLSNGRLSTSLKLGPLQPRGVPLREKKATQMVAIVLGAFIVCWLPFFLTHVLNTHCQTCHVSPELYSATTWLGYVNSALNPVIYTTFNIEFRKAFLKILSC
D2 ag-3: D2 receptor agonism, beta-arrestin counterscreen. shares compounds with D2 ag-2. DiscoveRx PathHunter D2 beta-arrestin, luminescence, 90 min; response scale: percent relative to full dopamine signal. Potency, µM (titrated, usually from 76.9 µM), actives largely listed as activators. 2,300 compounds, 5.9% hits. AID 720507; also: nearly all actives have a fitted effect of over 70% in size
Numbers stand for hits; - = inactive; ? = inconclusive; . = no result given. This is a sample that favours compounds with a hit; in the whole collection about 2.4% have one here. Unless noted, calls follow the shape of the dose curve; as a rule, active = well fitted activation curve with a large enough effect; inconclusive = small, poorly fitted or top-dose-only effect; inactive = flat fitted curve, though single readings scatter.

SMILES	D2 PAM-1	D2 PAM-2	D2 ag-1	D2 antag	D2 ag-2	D3 ag	D2 ag-3
COCCn1c(C)cc(O)c(C(c2ccccc2OC)N2CCCCC2)c1=O (stereo not given)	-	.	.	.	-	.	.
O=C(NC(Nc1nc2ccc([N+](=O)[O-])cc2s1)(C(F)(F)F)C(F)(F)F)c1ccccc1Cl	-	-	-	-	-	.	.
COc1ccc(CNC(=O)[C@]2(C)CCC[C@@]3(C)C4CC[C@@]5(C)C[C@]4(CCC32)CC5=O)cc1 (stereo not given in full)	-	-	-	-	-	-	-
Oc1cc2c(cc1CN1CCN(c3ncccn3)CC1)OCO2	-	?	96.2	83.4	85.5	?	0.562µM
Cc1ccc(Cn2c(C(=O)O)c(CNC3CCCCC3)c3ccc(C)cc32)cc1	-	.	.	.	-	.	.
Cc1ccc(Cn2c(=O)c3ccccc3n3c(CCC(=O)NCCN4CCOCC4)nnc23)cc1	-	-	-	-	62.7	-	-
Cc1csc2nc(COC(=O)CNC(=O)c3ccc(F)cc3)cc(=O)n12	-	.	.	.	-	.	.
CCCn1c(-c2ccc(OC)cc2)nc2ccccc21	-	-	-	-	-	-	?
CCCN(CCC)S(=O)(=O)c1ccc(C(=O)OCCN2C(=O)c3cccc4c(N5CCOCC5)ccc(c34)C2=O)cc1	-	-	-	-	62	-	-
CC1(C)CCc2cc(CN3CCN(c4ccccn4)CC3)ccc2O1	-	-	-	85	77	-	?
O=C(c1ccco1)N1CCN(CC(O)COc2ccc3oc4ccccc4c3c2)CC1 (stereo not given)	-	-	?	40	50	35µM	50µM
Cn1c(=O)c(C(=O)CN2CCOCC2)c(N)n(Cc2ccccc2)c1=O	-	-	-	-	-	.	.
O=C(O)CC1Sc2ccccc2NC1=O (stereo not given)	-	-	-	-	50.7	-	-
O=C(CCN1CCN(c2ccccc2)CC1)Nc1ccccc1	-	-	-	53	73	-	-
Nc1cccc(C#Cc2ccc3c(=O)c4ccccc4oc3c2)c1	-	-	-	-	-	-	-
CCCCN(C(=O)c1c(CC)noc1C)c1c(N)n(CC(C)C)c(=O)[nH]c1=O	-	-	-	-	-	.	.
CCCC1NC(=O)c2cc3ccccc3cc2-n2c1nc1ccc(C)cc1c2=O (stereo not given)	.	-	-	.	.	.	.
Clc1cccc(Cl)c1CN1CCN(c2ncccn2)CC1	-	-	?	46.3	55.0	-	?
O=C(CCCn1c(=O)[nH]c2ccsc2c1=O)N1CCN(Cc2ccc3c(c2)OCO3)CC1	-	-	-	.	.	-	-
COc1cc([C@H]2[C@@H]3CCCC[C@]3(O)CCN2Cc2ccccc2F)ccc1O	-	-	-	-	-	.	.
Cc1cccc(-n2ccnc2SCC(=O)Nc2cccc3ccccc23)c1	-	.	.	.	-	.	.
O=C(NCC1CCCO1)C(=O)NCC(c1ccco1)N1CCN(c2ccccc2F)CC1 (stereo not given)	-	-	-	48	58	32µM	?
Cn1c(CC(=O)Nc2ccc(Cl)c(Cl)c2)nnc1SCC(=O)Nc1nccs1	-	-	-	-	-	.	.
CC(=O)N1CCc2[nH]c3ccc(C)cc3c2C1	-	-	-	-	-	.	.
O=S(=O)(Nc1cccc(-c2ccc(N3CCCCC3)nn2)c1)c1cccc(F)c1	-	.	.	.	-	.	.
SMILES	D2 PAM-1	D2 PAM-2	D2 ag-1	D2 antag	D2 ag-2	D3 ag	D2 ag-3
O=C(c1ccco1)N1CCN(C/C=C/c2ccccc2)CC1	-	?	40.7	-	89.5	?	?
S=C(NCCCc1ccccc1)NC1CCCCC1	-	-	-	-	37	-	-
COc1ccc(NC(=O)CCN2CCN(c3ccc(F)cc3)CC2)cc1	-	-	-	77	65	-	-
CCOC(=O)Cn1nnnc1CN(Cc1ccc(OC)cc1)Cc1cc2cc(CC)ccc2[nH]c1=O	-	-	-	-	-	-	-
O=C(CN1C(=O)COc2ccc(S(=O)(=O)NC3CCCC3)cc21)NCc1ccccc1Cl	-	.	.	.	-	.	.
CS(=O)(=O)c1ccccc1C(=O)N1CCN(Cc2ccccc2)CC1	.	-	-	.	.	-	-
CN(CCOC(=O)c1cccc(Br)c1)C(C)(C)C	-	-	-	31	71	-	-
O=C(c1cccs1)N1CCN(Cc2ccccn2)CC1	-	-	-	52	78	?	?
COC(=O)/C=C1\SC(=Nc2ccc(Cl)c(Cl)c2)NC1=O	.	-	-	-	-	.	.
CC1(C)C2CC[C@]1(C)C(=O)N(CCCCN1CCN(c3ccccn3)CC1)C2=O	-	?	70	116	86	?	0.063µM
CCc1ccc(N=C2NC(=O)/C(=C/c3cc(OC)c(OC)c(OC)c3)S2)cc1	-	-	-	-	-	.	.
CC(=O)SC1CC(=O)N(c2c(C)cccc2C)C1=O (stereo not given)	-	-	-	-	54.6	-	-
CCOc1ccc(C(=O)C(CCC(CN(C)C)C(=O)c2ccc(OCC)cc2)CN(C)C)cc1 (stereo not given)	-	-	-	37	-	-	-
Cc1cc(C)n(CC(=O)O)n1	-	-	-	-	-	.	.
CC(=O)c1ccc(NC(=O)CSc2nccn2Cc2ccco2)cc1	-	.	.	.	-	.	.
O=C(c1ccc([N+](=O)[O-])o1)N1CCN(Cc2ccccc2)CC1	-	-	-	-	-	.	.
Cc1ccc(C(=O)N2CCN(Cc3ccccc3)CC2)o1	-	-	-	-	50	-	-
COc1ccc(NC(=O)CSc2nc(-c3ccccc3)cc(-c3cc(OC)c(OC)c(OC)c3)c2C#N)c(OC)c1	.	.	.	.	-	.	.
COc1ccc(CNCC2COc3ccccc3O2)cc1 (stereo not given)	-	-	-	140	63	-	-
Cc1ccc(S(=O)(=O)N(C)C)cc1NC(=O)COC(=O)CN1C(=O)c2ccccc2C1=O	-	-	-	-	-	-	-
Cc1ccccc1NC(=O)c1ccc([N+](=O)[O-])o1	-	-	?	-	-	.	.
CCc1ccccc1NC(=O)c1ccc(=O)n(Cc2ccc(F)cc2)c1	-	.	.	.	-	.	.
COc1ccccc1N1CCN(C(=S)Nc2ccc(F)cc2)CC1	-	-	-	-	-	.	.
O=C(Cc1ccccc1)Nc1cccnc1	-	-	-	-	-	.	.
CCC(NC(C)C)C(O)c1ccc(O)c(O)c1 (stereo not given)	-	-	-	-	-	?	-
O=C1C2CCCN2C(=O)N1CCN1CCN(c2ccccc2)CC1 (stereo not given)	-	-	-	70.8	42.0	-	-
CCCSC1=NC2(CCN(C(=O)NC3CCCCC3)CC2)N=C1c1ccc(Cl)cc1	-	.	.	.	-	.	.
